Experimental findings from PubChem BioAssay are described below.

The source made the active and inactive calls.

The target in one test is Albumin (Bos taurus) (UniProt P02769). As to the kind of experiment: compounds binding labelled BSA control protein – biochemical, small-molecule microarray, Alexa647 label, 635/667 nm fluorescence, artefact control for SMM control protein annotation, profiling panel (AID 1118).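 Also: score merges 667 nm emission intensity and signal-to-noise per printed compound spot.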 The settings on record: BSA-A647 binding, fluorescence 635 nm, higher = more signal.
The nature of test [1]: probe aXIP binding to arrayed compounds – biochemical, NeuroSMM set, 635/667 nm fluorescence, primary screen (AID 1119).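 Also: probe is the protein aXip251-270 applied at 1 µg/mL to compound-printed slides; binding of probe to printed compounds measured as 667 nm fluorescence plus signal to noise.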 The settings on record: small-molecule microarray, higher = more signal, called active from +8 up or from −8 down.
The nature of test [2]: probe aNOTCH3 binding on compound microarray – biochemical, small-molecule microarray, 635/667 nm fluorescence, primary screen (AID 1120).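 Also: probe is a biotin-tagged antibody raised against NOTCH3 rather than NOTCH3 protein; score merges spot fluorescence near 667 nm with spot signal to noise.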 The settings on record: higher = more signal.
The nature of test [3]: probe aNOTCH2 binding on compound microarray – biochemical, small-molecule microarray, 635/667 nm fluorescence, primary screen (AID 1121).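 Also: score merges feature fluorescence read at 667 nm with its signal to noise.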 The settings on record: higher = more signal.
Test [4] has as its target Carbonic anhydrase 2 (Homo sapiens) (UniProt P00918). As to the kind of experiment: compounds binding carbonic anhydrase 2 – biochemical, small-molecule microarray, Alexa647-labelled CAII, profiling panel (AID 1122). The settings on record: CAII-A647 binding fluorescence, higher = more signal.
A short description of test [5]: COS7 lysate on small-molecule microarray, probe aHis, 635 nm (AID 1123).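 Also: z-score combines 667nm fluorescence intensity with signal-to-noise per printed compound spot.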 The settings on record: COS7 cell lysate, fluorescence, higher = more signal.
The nature of test [6]: probe aLAP1 signal on lysate-treated microarray – cell lysate, small-molecule microarray, COS7 lysate, primary screen (AID 1124).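 Also: lysate comes from COS7 cells expressing LAP1 and is applied at 0.3 µg/mL; score merges spot fluorescence near 667 nm with signal-to-noise over triplicate slides.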 The settings on record: probe aLAP1, fluorescence, higher = more signal.
For another test, the system named is Sam68 (KHDRBS1). As to the kind of experiment: compounds binding KHDRBS1 protein – biochemical, small-molecule microarray, 635 nm fluorescence, primary screen (AID 1125).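 Also: score merges 667 nm channel intensity with signal to noise over triplicate slides.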 The settings on record: higher = more signal.
The subject of test [7] is Chordin-like protein 2 (CHRDL2). As to the kind of experiment: compounds binding chordin-like 2 – biochemical, small-molecule microarray, 635 nm fluorescence, primary screen (AID 1126).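 Also: printed compound slides probed with Chrdl2 protein at 4 µg/mL for 1 h at 4 C; score merges 667 nm emission intensity with signal to noise over three replicate slides.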 The settings on record: fluorescence 635 nm, higher = more signal.
Test [8] concerns the target Concanavalin-A (Canavalia ensiformis) (UniProt P02866). As to the kind of experiment: compounds binding concanavalin A lectin – biochemical, small-molecule microarray, Alexa647 label, 635 nm, artefact control for SMM control protein annotation, primary screen (AID 1127).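 Also: z combines 667 nm emission intensity with signal-to-noise across three replicate slides.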 The settings on record: ConA-A647 binding fluorescence, higher = more signal.
Test [9] in a line: compounds binding Alexa647 anti-His antibody – biochemical, small-molecule microarray, 635 nm fluorescence, artefact control for SMM control protein annotation, primary screen (AID 1128).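 Also: score merges feature fluorescence with signal-to-noise for each printed compound spot.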 The settings on record: higher = more signal.
Test [10] has as its system Human papillomavirus type 1a E7 protein (residues 1-88). As to the kind of experiment: HPV1a E7 small-molecule binders, primary screen, biochemical, small-molecule microarray, residues 1-88, 635 nm (AID 1129). The settings on record: small-molecule microarray binding, fluorescence 635 nm; higher = more signal.
The target in test [11] is Focal adhesion kinase 1 (Homo sapiens) (UniProt Q05397). As to the kind of experiment: PTK2 protein binding on printed compound slides – biochemical, small-molecule microarray, 635/667 nm fluorescence, BSA, DTT, primary screen (AID 1130).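 Also: composite of spot emission at 667 nm and signal to noise over triplicate slides.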 The settings on record: 635 nm fluorescence, higher = more signal.
Test [12] relates to Fibrinogen (Alexa647-labelled). As to the kind of experiment: Alexa647-fibrinogen binding to printed small molecules – biochemical, small-molecule microarray, 635/667 nm fluorescence, artefact control for SMM control-protein annotation, profiling panel (AID 1131).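 Also: z-score merges 667 nm fluorescence with per-spot signal-to-noise over triplicate slides.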 The settings on record: fibrinogen-A647 binding fluorescence, higher = more signal.
For test [13], the target named is Follistatin (Homo sapiens) (UniProt P19883). As to the kind of experiment: FST protein binding to printed compounds – biochemical, small-molecule microarray, 635/667 nm fluorescence, primary screen (AID 1132). The settings on record: 635 nm fluorescence, higher = more signal.
In test [14] the target is Fibroblast growth factor 2 (Homo sapiens) (UniProt P09038). As to the kind of experiment: basic fibroblast growth factor binding to printed compounds – biochemical, small-molecule microarray, 635/667 nm fluorescence, primary screen (AID 1133). The settings on record: FGF2, fluorescence 635/667, higher = more signal.
Test [15] is described as follows: JC-1 mitochondrial potential readout, lung cancer cells – cell-based, A549, JC-1 fluorescence, basal, 24 h, 100 nL, profiling panel (AID 1138).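 Also: A549 lung adenocarcinoma cells under basal conditions with no added stimulus; test concentration not given here.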 The settings on record: higher = more signal.
A further test relates to Lefty1. As to the kind of experiment: Lefty1 protein binding to printed compounds – biochemical, small-molecule microarray, 635/667 nm fluorescence, primary screen (AID 1139). The settings on record: fluorescence 635/667, higher = more signal.
Test [16] has as its system wheat germ agglutinin (Triticum aestivum), Alexa647-labelled. As to the kind of experiment: Alexa647-WGA lectin binding to printed small molecules – biochemical, small-molecule microarray, 635/667 nm fluorescence, artefact control for SMM control-protein annotation, profiling panel (AID 1140).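 Also: score merges 667 nm feature emission with signal to noise over triplicate slides.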 The settings on record: WGA-A647 binding, 635 nm fluorescence, higher = more signal.

Test [17] concerns the target Luciferin 4-monooxygenase (Photinus pyralis) (UniProt P08659). As to the kind of experiment: inhibition of purified Photinus pyralis luciferase – biochemical, luminescence, purified enzyme, 2006 set, primary screen (AID 1141).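 Also: cell-free assay with purified firefly luciferase at 100 ng per well in PBS; test concentration not given here.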 The settings on record: purified firefly luciferase, SteadyGlo luminescence, 30 min; higher = more signal, called active from +8 up or from −8 down.

Luciferin 4-monooxygenase (Photinus pyralis), sequence (P08659 whole entry, looked up): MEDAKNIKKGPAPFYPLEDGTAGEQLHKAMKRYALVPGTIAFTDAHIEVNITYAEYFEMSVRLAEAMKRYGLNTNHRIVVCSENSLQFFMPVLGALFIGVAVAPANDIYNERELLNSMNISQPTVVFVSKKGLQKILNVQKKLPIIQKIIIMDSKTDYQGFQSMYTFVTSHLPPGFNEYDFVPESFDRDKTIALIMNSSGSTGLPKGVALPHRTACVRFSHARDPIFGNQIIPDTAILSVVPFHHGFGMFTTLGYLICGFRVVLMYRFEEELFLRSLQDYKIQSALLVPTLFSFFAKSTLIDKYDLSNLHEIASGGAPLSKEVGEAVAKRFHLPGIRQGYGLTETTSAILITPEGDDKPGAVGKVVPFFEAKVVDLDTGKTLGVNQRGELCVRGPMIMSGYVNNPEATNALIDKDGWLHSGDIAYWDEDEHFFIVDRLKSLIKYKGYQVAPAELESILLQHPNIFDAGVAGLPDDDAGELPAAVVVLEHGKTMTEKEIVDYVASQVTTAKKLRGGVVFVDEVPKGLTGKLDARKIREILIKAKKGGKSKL
Fibroblast growth factor 2 (Homo sapiens), sequence (P09038 whole entry, looked up): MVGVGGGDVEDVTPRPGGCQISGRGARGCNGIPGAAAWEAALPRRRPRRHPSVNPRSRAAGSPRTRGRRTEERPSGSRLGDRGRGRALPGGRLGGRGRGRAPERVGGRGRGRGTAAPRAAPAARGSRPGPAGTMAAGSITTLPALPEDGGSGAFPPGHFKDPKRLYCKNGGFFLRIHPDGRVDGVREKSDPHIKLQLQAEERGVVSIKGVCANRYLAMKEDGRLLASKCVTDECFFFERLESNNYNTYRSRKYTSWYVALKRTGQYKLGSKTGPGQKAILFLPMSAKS
Follistatin (Homo sapiens), sequence (P19883 whole entry, looked up): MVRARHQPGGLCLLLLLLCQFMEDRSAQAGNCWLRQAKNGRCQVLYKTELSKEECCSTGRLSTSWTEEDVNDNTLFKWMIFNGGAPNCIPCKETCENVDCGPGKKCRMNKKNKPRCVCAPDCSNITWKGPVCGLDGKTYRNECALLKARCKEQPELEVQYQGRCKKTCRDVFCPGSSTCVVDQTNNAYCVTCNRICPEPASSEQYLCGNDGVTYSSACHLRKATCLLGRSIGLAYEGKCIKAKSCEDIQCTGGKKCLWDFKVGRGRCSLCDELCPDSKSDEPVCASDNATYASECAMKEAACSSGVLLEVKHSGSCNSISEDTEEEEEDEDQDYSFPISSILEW
Focal adhesion kinase 1 (Homo sapiens), sequence (Q05397 whole entry, looked up): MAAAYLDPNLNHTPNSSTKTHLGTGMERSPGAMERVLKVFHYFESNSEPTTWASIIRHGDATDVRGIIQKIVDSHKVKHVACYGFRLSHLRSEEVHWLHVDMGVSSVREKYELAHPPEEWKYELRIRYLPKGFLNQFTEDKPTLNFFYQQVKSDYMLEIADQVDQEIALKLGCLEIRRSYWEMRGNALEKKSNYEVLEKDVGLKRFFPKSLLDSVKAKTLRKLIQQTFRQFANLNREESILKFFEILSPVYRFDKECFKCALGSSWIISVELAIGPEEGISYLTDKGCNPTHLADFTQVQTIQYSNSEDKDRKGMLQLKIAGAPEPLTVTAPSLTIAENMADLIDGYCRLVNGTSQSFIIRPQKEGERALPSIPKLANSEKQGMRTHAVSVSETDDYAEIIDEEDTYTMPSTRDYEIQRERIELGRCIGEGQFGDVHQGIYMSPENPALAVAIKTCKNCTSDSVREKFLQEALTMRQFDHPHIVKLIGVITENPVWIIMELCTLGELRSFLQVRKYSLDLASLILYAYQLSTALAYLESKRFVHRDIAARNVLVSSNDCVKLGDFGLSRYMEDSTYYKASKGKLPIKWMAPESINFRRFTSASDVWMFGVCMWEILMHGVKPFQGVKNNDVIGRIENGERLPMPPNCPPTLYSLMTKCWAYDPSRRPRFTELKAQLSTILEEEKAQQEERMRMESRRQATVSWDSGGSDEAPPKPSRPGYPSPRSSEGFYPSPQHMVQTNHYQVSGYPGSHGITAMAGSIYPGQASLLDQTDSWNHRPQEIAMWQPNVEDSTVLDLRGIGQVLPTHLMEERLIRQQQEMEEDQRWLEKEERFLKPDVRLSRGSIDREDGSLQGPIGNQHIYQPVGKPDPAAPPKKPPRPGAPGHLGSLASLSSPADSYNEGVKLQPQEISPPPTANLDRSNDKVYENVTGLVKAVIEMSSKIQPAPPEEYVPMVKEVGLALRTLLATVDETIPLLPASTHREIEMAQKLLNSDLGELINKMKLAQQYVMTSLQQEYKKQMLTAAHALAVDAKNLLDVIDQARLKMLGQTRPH
Albumin (Bos taurus), sequence (P02769 whole entry, looked up): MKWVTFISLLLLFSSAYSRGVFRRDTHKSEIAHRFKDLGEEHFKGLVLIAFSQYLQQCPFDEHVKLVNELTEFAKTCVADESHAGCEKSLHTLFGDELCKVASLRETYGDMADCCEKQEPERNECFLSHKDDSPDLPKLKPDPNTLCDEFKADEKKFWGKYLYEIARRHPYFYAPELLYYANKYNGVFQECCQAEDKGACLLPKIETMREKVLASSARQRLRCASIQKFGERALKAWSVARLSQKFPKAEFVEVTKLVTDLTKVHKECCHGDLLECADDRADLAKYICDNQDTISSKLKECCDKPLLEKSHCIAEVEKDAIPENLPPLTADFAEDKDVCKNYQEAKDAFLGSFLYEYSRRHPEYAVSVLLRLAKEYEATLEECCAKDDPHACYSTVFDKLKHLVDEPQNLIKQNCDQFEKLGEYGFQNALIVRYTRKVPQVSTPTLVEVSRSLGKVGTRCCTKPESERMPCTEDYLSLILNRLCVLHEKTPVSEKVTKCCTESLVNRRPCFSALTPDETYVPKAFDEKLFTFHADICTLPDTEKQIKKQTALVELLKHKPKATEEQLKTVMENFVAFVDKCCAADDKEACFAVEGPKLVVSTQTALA
Concanavalin-A (Canavalia ensiformis), sequence (P02866 whole entry, looked up): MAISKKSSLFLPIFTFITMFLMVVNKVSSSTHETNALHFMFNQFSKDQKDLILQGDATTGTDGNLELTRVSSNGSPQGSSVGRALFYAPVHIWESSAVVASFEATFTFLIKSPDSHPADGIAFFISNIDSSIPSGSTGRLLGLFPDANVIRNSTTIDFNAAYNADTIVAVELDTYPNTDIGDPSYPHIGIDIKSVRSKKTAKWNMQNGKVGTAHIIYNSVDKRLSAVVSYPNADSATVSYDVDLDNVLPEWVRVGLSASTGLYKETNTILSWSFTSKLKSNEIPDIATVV

As to `Cc1ccc2[nH]c3nc(CCCn4ccnc4-c4ccccc4)nnc3c2c1`, the composite z-score was 0.414 in the test with Albumin (Bos taurus); 0.079 in [2]; -0.176 in test [3]; 0.465 in test [4]; 0.656 in [5]; 0.0559 in [6]. The composite z-score in the test on Sam68 (KHDRBS1) stood at 1.05; in [7], 0.763; in test [8], 1.1; in [9], 0.663; in [10] it was 1.08; in test [11] it was 0.0863. Also, the composite z-score in test [12] came out at 0.826; in test [13], 0.757; in test [14], 1.19; in the test on Lefty1, 0.802; in [16], 0.676. The composite Z-score in [1] was -0.375 (inactive). Moreover, the z-score in [15] is 0.524; in [17], 0.36 (inactive).

Consider `CC(=O)OC[C@H]1O[C@H](CC=NO[C@@H](C)c2cc(-c3c(C)cc(C)cc3C)no2)C=C[C@@H]1OC(C)=O`, for which the composite z-score with Albumin (Bos taurus) is 0.211; in [2], -0.0984; in test [3], -0.0532; in test [4] it was -0.273; in [5], -0.447; in test [6], 0.234. The composite z-score in the test with Sam68 (KHDRBS1) is -0.177; in [7] it was 0.236; in [8], 0.105; in test [9], 1.81; in test [10] it was -0.375; in test [11], -0.206. Moreover, the composite z-score is 0.318 in test [12]; 0.0047 in [13]; 0.323 in test [14]; -0.0273 in the test with Lefty1; 0.229 in [16]. Further, the composite Z-score in [1] was 0.209 (inactive). In addition, the z-score in test [15] is -0.921; in [17], 0.644 (inactive).

`O=C1[C@H]2CCn3c(=O)n(-c4ccccc4)c(=O)n3[C@H]2[C@H](O)[C@@H]2O[C@H]12`: the composite z-score with Albumin (Bos taurus) was 0.0407; in test [2], -0.177; in test [3], -0.0651; in test [4], 0.0463; in [5], 0.178; in test [6] it was -0.34. Further, the composite z-score in the test with Sam68 (KHDRBS1) is -0.319; in test [7], 0.37; in test [8], 0.218; in test [9], -0.0114; in test [10], 0.301; in test [11], -0.339. Also, the composite z-score in [12] is 0.418; in test [13] it was -0.0705; in test [14], 0.127; with Lefty1, 0.278; in [16] it was 0.465. For the same molecule, in test [1], the composite Z-score was -0.916 (inactive). The results for the z-score in test [15] and in test [17] were 0.718 and 0.0786 (inactive), respectively.

Regarding `CC(C)C(=O)N[C@H]1CCCN1C(=O)C=Cc1ccccc1`, the composite z-score stood at 0.564 with Albumin (Bos taurus); 0.276 in [2]; 0.0062 in [3]; 0.267 in test [4]; 0.253 in test [5]; 0.0905 in test [6]. In addition, the composite z-score was 0.752 in the test with Sam68 (KHDRBS1); 0.242 in test [7]; 0.163 in [8]; 0.508 in test [9]; 0.899 in [10]; 0.225 in test [11]. In addition, the composite z-score is -0.198 in test [12]; 0.438 in [13]; 0.54 in test [14]; 1.13 with Lefty1; -0.441 in test [16]. Besides, the composite Z-score in test [1] is -0.087 (inactive). Further, the z-score is -0.509 in [15] and -0.0726 (inactive) in test [17].

In the case of `CC=CC1=C(CO)[C@H](O)[C@H]2O[C@H]2[C@@H]1O`, the composite z-score was -0.0712 in the test with Albumin (Bos taurus); 0.213 in [2]; -0.141 in test [3]; 0.17 in test [4]; -0.394 in test [5]; -0.599 in test [6]. Further, the composite z-score with Sam68 (KHDRBS1) was 0.269; in test [7], 0.753; in [8], 0.0361; in test [9] it was 0.343; in [10], 0.23; in test [11], -0.401. Further, the composite z-score was -0.0599 in [12]; 0.937 in [13]; 0.45 in test [14]; 0.911 in the test on Lefty1; -0.0224 in test [16]. Moreover, the composite Z-score in [1] is 0.0296 (inactive). Besides, the z-score in test [15] is -0.537; in [17] it was -0.0811 (inactive).
